Experimental data: PubChem BioAssay (Tox21)
Inconclusive results are not listed. Calls of active or inactive are those of the source. Unless noted, the call rests on the fitted dose curve; in most records, active means well fitted curve in the direction sought with a large enough effect in the repeat runs; inconclusive means weak or mixed curves; inactive means no such curve, though single readings can be large; an effect the other way counts as inactive or inconclusive.

Experiments:
[1] = Caspase-3/7 induction in CHO-K1 cells by small molecules, qHTS cell viability counter screen (AID 1346979); further: potency means the concentration at half of the fitted maximal effect; nearly all actives have a fitted effect of over 35% in size
In short: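 To flag cytotoxic compounds, treated CHO-K1 wild-type cells were given CellTiter-Fluor at 16hr and read fluorescently after 1hr at 37C; the caspase-3/7 luminescence was measured in these same wells.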

[2] = Caspase-3/7 induction in CHO-K1 cells by small molecules, qHTS assay (AID 1346980); further: on the % scale 0 is the no-effect control and ±100 the full control effect; nearly all actives have a fitted effect of over 15% in size
In short: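 Wild-type CHO-K1 cells exposed to compounds for 17hr at 37 C, 5% CO2. Caspase-3/7 activity then measured by Caspase-Glo 3/7 luminescence after 30min at room temperature.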

[3] = Caspase-3/7 induction in HepG2 cells by small molecules, qHTS cell viability counter screen (AID 1346981); further: nearly all actives have a fitted effect of over 30% in size; further: potency means the concentration at half of the fitted maximal effect
In short: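 Wild-type HepG2 cells, 2,000/well, settled 5 hr at 37 C, 5% CO2 before compound addition. Viability read by CellTiter-Fluor fluorescence, reagent added after 16 hr compound exposure, then 1 hr at 37C, in the same wells as the caspase read.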

[4] = molecular target: Nuclear receptor subfamily 1 group I member 2 (Homo sapiens) (UniProt O75469); test: Human pregnane X receptor (PXR) small molecule agonists, qHTS assay (AID 1346982); further: nearly all actives have a fitted effect of over 35% in size; further: potency means the concentration at half of the fitted maximal effect; on activation: on the % scale 0 is the no-effect control and ±100 the full control effect
In short: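 PXR-Luc HepG2 reporter cells (CYP3A4-driven luciferase) in 5% charcoal-stripped FBS medium, plated 5 h before compound addition, then treated 24 h at 37C. Luciferase read by ONE-Glo luminescence after 30 min at room temperature.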

[5] = molecular target: Acetylcholinesterase (Homo sapiens) (UniProt P22303); test: Acetylcholinesterase (AChE) small molecule antagonists: enzyme-based qHTS assay (AID 1347397; calls by dose curve; further: nearly all actives have a fitted effect of over 55% in size; further: potency means the concentration at half of the fitted maximal effect; on activity change, negative = inhibition: on the % scale 0 is the no-effect control and ±100 the full control effect); conditions: Potency: AChE enzyme activity inhibition
In short: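 Recombinant human AChE (50 mU/mL) preincubated with compound 30 min at room temperature; acetylthiocholine plus DTNB then added, and thiocholine formation read colorimetrically after 10 min at room temperature. DMSO served as vehicle control.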

[6] = molecular target: Acetylcholinesterase (Homo sapiens) (UniProt P22303); test: Acetylcholinesterase (AChE) small molecule antagonists: enzyme-based qHTS assay with human liver microsomes (AID 1347399; calls by dose curve; further: on the % scale 0 is the no-effect control and ±100 the full control effect; nearly all actives have a fitted effect of over 60% in size); conditions: Potency: qHTS inhibition
In short: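 Recombinant human AChE (50 mU/mL in the enzyme mix) and human liver microsomes (0.25 mg/mL final) were preincubated with compound and NADPH (0.25 mg/mL final) for 30 min at 37 C. Acetylthiocholine/DTNB was then added; thiocholine was read colorimetrically after 10 min at room temperature.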

[7] = molecular target: Cytochrome P450 2D6 (Homo sapiens) (UniProt P10635); test: Cytochrome P450 Family 2 Subfamily D Member 6 (CYP2D6) small molecule antagonists: luciferase reporter qHTS assay (AID 1671196); further: potency means the concentration at half of the fitted maximal effect; nearly all actives have a fitted effect of over 50% in size
In short: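 Cell-free P450-Glo system: CYP2D6 with proluciferin substrate was pre-incubated with compound for 10 min, then reacted with NADPH regeneration for 1 h at room temperature. Luciferin product was detected after 20 min, and data were reported as relative luminescence units.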

[8] = molecular target: Cytochrome P450 2C19 (Homo sapiens) (UniProt P33261); test: Cytochrome P450 Family 2 Subfamily C Member 19 (CYP2C19) small molecule antagonists: luciferase reporter qHTS assay (AID 1671197); further: potency means the concentration at half of the fitted maximal effect; nearly all actives have a fitted effect of over 65% in size
In short: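 CYP2C19 P450-Glo, 1536-well qHTS. Cpd + enzyme/proluciferin substrate 10 min RT; + NADPH regen, 37C 1 h; stop with luciferin detection reagent, 20 min RT, luminescence (RLU). Pos ctrl ketoconazole.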

[9] = molecular target: Voltage-gated inwardly rectifying potassium channel KCNH2 (Homo sapiens) (UniProt Q12809); test: Human Ether-a-go-go-Related Gene (hERG) channel small molecule antagonists: fluorescence cell-based qHTS assay (AID 1671200); further: nearly all actives have a fitted effect of over 50% in size; further: potency means the concentration at half of the fitted maximal effect;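 on activity change, negative = inhibition: hERG-expressing U2OS cells given a thallium stimulus after FluxOR II dye loading; series mostly up to about 77 µM; on the % scale 0 is the no-effect control and ±100 the full control effect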
In short: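 Measured: Tl+ flux via fluorescence (480/540 nm) in hERG-expressing U2OS cells after 1 h dye loading at room temperature.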

[10] = molecular target: Cytochrome P450 3A4 (Homo sapiens) (UniProt P08684); test: Cytochrome P450 Family 3 Subfamily A Member 4 (CYP3A4) small molecule antagonists: luciferase reporter qHTS assay (AID 1671201); further: nearly all actives have a fitted effect of over 50% in size; further: potency means the concentration at half of the fitted maximal effect
In short: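 Setup: enzyme-substrate mix, compound pin transfer, 10 min RT. Reaction: NADPH regeneration solution, 1 h RT. Readout: detection reagent stops turnover, luminescence measured after 20 min, expressed in relative luminescence units.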

[11] = molecular target: Acetylcholinesterase (Homo sapiens) (UniProt P22303); test: Acetylcholinesterase (AChE) small molecule antagonists: colormetric cell-based qHTS assay (AID 1347395; calls by dose curve; further: on the % scale 0 is the no-effect control and ±100 the full control effect; nearly all actives have a fitted effect of over 30% in size)
In short: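 Neuroblastoma line SH-SY5Y supplied the enzyme; cells were preincubated with compound for 30 min at 37 C and 5% CO2. Acetylthiocholine with DTNB was then added for 90 min at 37 C, and thiocholine was measured by colour.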

[12] = molecular target: Acetylcholinesterase (Homo sapiens) (UniProt P22303); test: Acetylcholinesterase (AChE) small molecule antagonists: fluorescence cell-based qHTS assay (AID 1347398; calls by dose curve; further: nearly all actives have a fitted effect of over 50% in size; further: potency means the concentration at half of the fitted maximal effect; on activity change, negative = inhibition: on the % scale 0 is the no-effect control and ±100 the full control effect); conditions: Potency: AChE activity
In short: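 SH-SY5Y cells (2000/well), attached overnight, incubated with compound 30 min at 37 C. Acetylthiocholine plus Thiolite Green then added for 40 min at room temperature. Thiocholine fluorescence (Ex/Em 490/520 nm) reports cellular AChE activity.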

[13] = molecular target: Cytochrome P450 1A2 (Homo sapiens) (UniProt P05177); test: Cytochrome P450 Family 1 Subfamily A Member 2 (CYP1A2) small molecule antagonists: luciferase reporter qHTS assay (AID 1671199); further: nearly all actives have a fitted effect of over 50% in size; further: potency means the concentration at half of the fitted maximal effect
In short: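 P450-Glo CYP1A2 enzyme–proluciferin substrate mix with compound 10 min at room temperature, then NADPH regeneration 1 h at room temperature. Luciferin detection reagent added, luminescence read after 20 min; furafylline positive control.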

[14] = molecular target: Nuclear receptor subfamily 1 group I member 2 (Rattus norvegicus) (UniProt Q9R1A7); test: Rat pregnane X receptor (rPXR) activation by small molecules, qHTS assay (AID 1346983); conditions: rPXR luciferase reporter cells, One-Glo luminescence, 24 h; max activation: hits give high values; further: on the % scale 0 is the no-effect control and ±100 the full control effect; nearly all actives have a fitted effect of over 20% in size
In short: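 Cell-based rPXR activation assay: rPXR cells, 2,000 per well, rested 5hr at 37 C, then exposed to compounds in DMSO for 24 hr at 37 C. Luciferase activity read by One-Glo luminescence after 30 min at room temperature.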

[15] = molecular target: Nuclear receptor subfamily 1 group I member 2 (Homo sapiens) (UniProt O75469); test: CYP3A4 induction through human pregnane X receptor (PXR) by small molecules, qHTS assay (AID 1346984); further: nearly all actives have a fitted effect of over 40% in size; further: potency means the concentration at half of the fitted maximal effect
In short: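 DPX-2 HepG2 cells carrying a PXR response element and CYP3A4-promoter luciferase construct, treated with compounds 24 hr at 37C. Then P450-Glo CYP3A4 Luciferin-IPA substrate (3uM final) for 3 hr at 37C, One-Glo added, luminescence read.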

[16] = molecular target: Cytochrome P450 2C9 (Homo sapiens) (UniProt P11712); test: Cytochrome P450 Family 2 Subfamily C Member 9 (CYP2C9) small molecule antagonists: luciferase reporter qHTS assay (AID 1671198)
In short: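 P450-Glo proluciferin substrate with CYP2C9 enzyme; 10 min RT preincubation, then NADPH regeneration 1 h at 37C; luciferin detection reagent 20 min RT, luminescence in relative luminescence units.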

[17] = molecular target: Nuclear receptor subfamily 1 group I member 2 (Homo sapiens) (UniProt O75469); test: Human pregnane X receptor (PXR) activation by small molecules, qHTS assay (AID 1346985); further: nearly all actives have a fitted effect of over 40% in size; further: potency means the concentration at half of the fitted maximal effect
In short: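 DPX-2 cells (HepG2 co-transfected with a PXR response element and a CYP3A4-promoter luciferase construct) were seeded at 2,000 per well, rested 5 hr at 37C, then exposed to DMSO-dissolved compounds for 24 hr. Activation was read as luciferase luminescence.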

Nuclear receptor subfamily 1 group I member 2 (Homo sapiens), sequence (O75469 whole entry, looked up): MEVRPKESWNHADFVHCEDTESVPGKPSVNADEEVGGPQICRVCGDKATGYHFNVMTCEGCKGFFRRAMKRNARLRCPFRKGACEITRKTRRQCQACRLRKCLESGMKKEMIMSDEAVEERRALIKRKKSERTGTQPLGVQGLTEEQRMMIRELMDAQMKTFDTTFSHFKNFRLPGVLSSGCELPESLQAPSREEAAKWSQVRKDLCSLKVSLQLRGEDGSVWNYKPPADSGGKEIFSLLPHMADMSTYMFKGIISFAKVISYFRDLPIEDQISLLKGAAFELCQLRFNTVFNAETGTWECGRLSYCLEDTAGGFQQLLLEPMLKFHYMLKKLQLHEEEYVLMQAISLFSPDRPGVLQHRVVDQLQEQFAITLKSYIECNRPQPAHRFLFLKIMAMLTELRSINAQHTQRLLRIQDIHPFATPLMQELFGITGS
Cytochrome P450 3A4 (Homo sapiens), sequence (P08684 whole entry, looked up): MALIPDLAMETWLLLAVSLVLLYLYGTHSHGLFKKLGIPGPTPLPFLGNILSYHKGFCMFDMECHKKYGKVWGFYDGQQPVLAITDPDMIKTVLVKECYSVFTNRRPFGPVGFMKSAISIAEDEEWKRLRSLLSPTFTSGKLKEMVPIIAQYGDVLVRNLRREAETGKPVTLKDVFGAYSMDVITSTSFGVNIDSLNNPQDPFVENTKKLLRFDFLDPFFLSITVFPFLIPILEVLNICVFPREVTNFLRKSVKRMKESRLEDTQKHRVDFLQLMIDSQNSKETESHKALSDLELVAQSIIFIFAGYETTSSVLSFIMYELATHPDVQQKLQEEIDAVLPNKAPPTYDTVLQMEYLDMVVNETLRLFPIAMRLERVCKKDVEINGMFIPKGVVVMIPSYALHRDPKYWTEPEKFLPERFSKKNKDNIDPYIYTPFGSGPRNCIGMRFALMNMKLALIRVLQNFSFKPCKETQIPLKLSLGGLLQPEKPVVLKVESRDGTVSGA
Cytochrome P450 1A2 (Homo sapiens), sequence (P05177 whole entry, looked up): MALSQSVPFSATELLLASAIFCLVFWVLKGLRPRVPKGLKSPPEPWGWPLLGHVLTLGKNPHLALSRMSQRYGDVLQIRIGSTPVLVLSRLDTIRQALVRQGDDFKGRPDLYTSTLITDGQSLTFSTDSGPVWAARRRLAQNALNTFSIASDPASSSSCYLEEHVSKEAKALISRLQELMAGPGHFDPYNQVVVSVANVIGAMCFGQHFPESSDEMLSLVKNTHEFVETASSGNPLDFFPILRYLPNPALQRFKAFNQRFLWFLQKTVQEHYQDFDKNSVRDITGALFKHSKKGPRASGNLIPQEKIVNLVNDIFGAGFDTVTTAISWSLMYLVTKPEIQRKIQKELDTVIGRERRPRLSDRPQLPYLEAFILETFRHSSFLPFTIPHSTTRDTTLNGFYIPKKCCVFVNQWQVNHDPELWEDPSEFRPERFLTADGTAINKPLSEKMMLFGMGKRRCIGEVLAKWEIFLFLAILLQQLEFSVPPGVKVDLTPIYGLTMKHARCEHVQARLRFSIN
Cytochrome P450 2D6 (Homo sapiens), sequence (P10635 whole entry, looked up): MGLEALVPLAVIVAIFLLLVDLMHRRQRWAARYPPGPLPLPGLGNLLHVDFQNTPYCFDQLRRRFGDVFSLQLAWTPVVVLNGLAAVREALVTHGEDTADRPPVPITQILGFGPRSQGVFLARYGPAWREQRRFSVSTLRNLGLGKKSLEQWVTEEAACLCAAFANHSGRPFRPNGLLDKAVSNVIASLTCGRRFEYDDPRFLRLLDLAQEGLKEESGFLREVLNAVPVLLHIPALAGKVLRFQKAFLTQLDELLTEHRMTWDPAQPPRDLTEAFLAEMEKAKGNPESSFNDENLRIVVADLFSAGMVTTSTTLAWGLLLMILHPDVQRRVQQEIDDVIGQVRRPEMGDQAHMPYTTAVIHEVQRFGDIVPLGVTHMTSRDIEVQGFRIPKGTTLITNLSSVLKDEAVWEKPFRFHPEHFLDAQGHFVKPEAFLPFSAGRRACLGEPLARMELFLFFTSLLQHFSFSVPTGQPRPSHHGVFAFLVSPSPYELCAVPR
Cytochrome P450 2C9 (Homo sapiens), sequence (P11712 whole entry, looked up): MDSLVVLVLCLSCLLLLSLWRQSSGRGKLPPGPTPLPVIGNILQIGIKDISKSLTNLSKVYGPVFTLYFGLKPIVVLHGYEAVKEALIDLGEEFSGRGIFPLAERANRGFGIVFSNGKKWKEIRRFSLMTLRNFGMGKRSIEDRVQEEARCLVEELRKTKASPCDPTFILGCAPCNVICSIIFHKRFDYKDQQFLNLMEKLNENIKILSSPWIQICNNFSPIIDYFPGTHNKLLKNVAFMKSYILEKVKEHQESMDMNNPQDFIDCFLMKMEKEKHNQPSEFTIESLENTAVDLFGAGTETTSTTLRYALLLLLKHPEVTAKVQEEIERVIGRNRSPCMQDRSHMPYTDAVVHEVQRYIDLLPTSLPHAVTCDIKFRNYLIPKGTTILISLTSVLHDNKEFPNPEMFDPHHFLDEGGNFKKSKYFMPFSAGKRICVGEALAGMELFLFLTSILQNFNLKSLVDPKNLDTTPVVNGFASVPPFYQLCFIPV
Voltage-gated inwardly rectifying potassium channel KCNH2 (Homo sapiens), sequence (Q12809 whole entry, looked up): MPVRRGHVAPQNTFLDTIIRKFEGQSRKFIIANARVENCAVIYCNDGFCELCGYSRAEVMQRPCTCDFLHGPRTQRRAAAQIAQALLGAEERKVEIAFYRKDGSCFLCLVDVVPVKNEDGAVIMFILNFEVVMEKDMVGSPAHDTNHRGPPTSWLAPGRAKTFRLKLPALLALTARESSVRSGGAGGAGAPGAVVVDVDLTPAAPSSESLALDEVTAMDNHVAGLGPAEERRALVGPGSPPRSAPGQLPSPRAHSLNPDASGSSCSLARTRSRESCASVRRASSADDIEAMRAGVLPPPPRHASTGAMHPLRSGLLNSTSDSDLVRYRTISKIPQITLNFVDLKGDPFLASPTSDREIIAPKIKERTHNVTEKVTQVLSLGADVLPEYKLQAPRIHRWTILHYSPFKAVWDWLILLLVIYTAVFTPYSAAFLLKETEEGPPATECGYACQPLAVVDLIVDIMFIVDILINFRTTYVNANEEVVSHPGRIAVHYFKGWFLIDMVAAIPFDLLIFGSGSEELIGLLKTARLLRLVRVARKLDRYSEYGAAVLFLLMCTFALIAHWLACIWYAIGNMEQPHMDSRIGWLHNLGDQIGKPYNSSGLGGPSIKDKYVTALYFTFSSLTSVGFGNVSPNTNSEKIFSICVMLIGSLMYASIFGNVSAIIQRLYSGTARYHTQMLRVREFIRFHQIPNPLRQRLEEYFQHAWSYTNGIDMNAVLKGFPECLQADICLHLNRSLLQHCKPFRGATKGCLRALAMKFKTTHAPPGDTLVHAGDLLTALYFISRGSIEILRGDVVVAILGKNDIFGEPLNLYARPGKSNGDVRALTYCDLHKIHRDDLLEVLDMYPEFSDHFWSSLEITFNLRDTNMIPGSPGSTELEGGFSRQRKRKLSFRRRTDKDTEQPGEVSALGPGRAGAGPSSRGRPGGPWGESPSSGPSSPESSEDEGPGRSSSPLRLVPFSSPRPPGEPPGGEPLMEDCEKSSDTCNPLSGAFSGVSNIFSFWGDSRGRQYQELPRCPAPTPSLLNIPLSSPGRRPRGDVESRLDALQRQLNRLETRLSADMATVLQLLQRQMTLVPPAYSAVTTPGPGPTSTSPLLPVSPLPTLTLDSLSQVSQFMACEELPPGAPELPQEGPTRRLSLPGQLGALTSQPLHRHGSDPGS
Cytochrome P450 2C19 (Homo sapiens), sequence (P33261 whole entry, looked up): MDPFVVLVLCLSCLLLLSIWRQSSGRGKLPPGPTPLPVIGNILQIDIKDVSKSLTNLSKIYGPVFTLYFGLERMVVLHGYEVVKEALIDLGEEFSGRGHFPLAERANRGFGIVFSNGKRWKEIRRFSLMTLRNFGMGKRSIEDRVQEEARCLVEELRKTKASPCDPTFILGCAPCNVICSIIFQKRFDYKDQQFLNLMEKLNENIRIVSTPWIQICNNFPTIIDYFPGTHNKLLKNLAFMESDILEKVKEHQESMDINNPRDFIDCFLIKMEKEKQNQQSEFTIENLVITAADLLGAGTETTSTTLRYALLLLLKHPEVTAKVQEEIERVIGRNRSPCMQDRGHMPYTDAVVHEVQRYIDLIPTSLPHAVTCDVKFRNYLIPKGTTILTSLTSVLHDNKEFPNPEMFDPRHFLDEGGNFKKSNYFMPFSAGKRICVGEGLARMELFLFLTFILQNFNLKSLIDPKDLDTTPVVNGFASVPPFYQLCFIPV
Acetylcholinesterase (Homo sapiens), sequence (P22303 whole entry, looked up): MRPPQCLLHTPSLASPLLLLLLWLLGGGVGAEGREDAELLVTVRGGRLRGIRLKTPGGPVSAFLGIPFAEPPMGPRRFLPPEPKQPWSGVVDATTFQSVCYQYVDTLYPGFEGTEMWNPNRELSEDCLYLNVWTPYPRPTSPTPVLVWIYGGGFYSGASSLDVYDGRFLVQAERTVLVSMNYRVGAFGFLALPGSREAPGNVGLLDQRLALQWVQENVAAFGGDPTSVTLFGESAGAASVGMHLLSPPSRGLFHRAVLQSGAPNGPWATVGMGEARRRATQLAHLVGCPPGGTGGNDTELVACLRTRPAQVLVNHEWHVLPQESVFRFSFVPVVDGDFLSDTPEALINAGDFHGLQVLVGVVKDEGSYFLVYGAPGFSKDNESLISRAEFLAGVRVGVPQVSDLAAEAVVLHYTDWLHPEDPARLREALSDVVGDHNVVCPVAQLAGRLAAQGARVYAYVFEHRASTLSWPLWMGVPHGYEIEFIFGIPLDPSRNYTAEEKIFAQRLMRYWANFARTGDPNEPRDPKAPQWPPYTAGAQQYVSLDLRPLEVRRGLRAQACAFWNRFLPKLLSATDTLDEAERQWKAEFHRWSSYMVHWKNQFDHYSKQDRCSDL

CCCCCCCCCCCCCCCCCCn1cc[n+](C)c1
inactive: Potency [2] | Potency [4] | Potency [6]
active: Potency [1] 4.3 µM | Potency [3] 68.2 µM | Potency [5] 28.1 µM | Potency [7] 0.888 µM | Potency [8] 79.2 µM | Potency [9] 6.88 µM | Potency [10] 31.5 µM

CCN(CC)c1c([N+](=O)[O-])cc(C(F)(F)F)c(N)c1[N+](=O)[O-]
active: Potency [4] 6.86 µM | Potency [8] 20 µM | Potency [13] 0.356 µM
inactive: Potency [2] | Potency [3] | Potency [11] | Potency [5] | Potency [12] | Potency [6] | Potency [9]

CC1CCC(C(C)C)C(OC(=O)c2ccccc2N)C1 (centres undefined)
inactive: max activation [14] 13.1% | Potency [15] | Potency [5] | Potency [12] | Potency [6] | Potency [10]
active: Potency [4] 19.1 µM | Potency [8] 1.11 µM | Potency [13] 12.4 µM | Potency [9] 43 µM

CN(C)c1ccc(N=Nc2ccccc2)cc1
active: Potency [1] 30.7 µM | Potency [3] 48.6 µM | Potency [4] 7.7 µM | Potency [7] 40 µM | Potency [8] 20 µM | Potency [16] 15.9 µM | Potency [13] 3.56 µM
inactive: Potency [2] | Potency [12] | Potency [6] | Potency [9] | Potency [10]

CC(=O)[O-].[Tl+]
inactive: Potency [2] | Potency [3] | Potency [9]
active: Potency [1] 43.5 µM

C[CH2][Hg][N]1C(=O)C2C(C1=O)C1(Cl)C(Cl)=C(Cl)C2(Cl)C1(Cl)Cl (centres undefined)
active: Potency [1] 11.6 µM | Potency [7] 16.9 µM | Potency [16] 13.5 µM | Potency [10] 13.5 µM
inactive: caspase-3/7 activation [2] -6.08% [at 19 µM] | activation [4] -20.9% [at 19 µM] | activity, negative = inhibition [11] 0.291% [at 23.6 µM] | activity change, negative = inhibition [12] 11.1% [at 23.8 µM] | activity change, negative = inhibition [6] -0.312% [at 23.6 µM]

CC[C@H]1C[C@@H]2C[C@H]3c4[nH]c5ccc(OC)cc5c4CCN(C2)[C@@H]13
inactive: Potency [2] | Potency [4] | Potency [11] | Potency [5] | Potency [6]
active: Potency [7] 0.698 µM | Potency [13] 44.1 µM

CCCCCCCCCC[N+](C)(C)CCCCCCCCCC
inactive: Potency [4] | max activation [14] -13.5% | Potency [15] | Potency [17] | Potency [6]
active: Potency [1] 19.3 µM | Potency [3] 68.6 µM | Potency [5] 31.7 µM | Potency [12] 56.4 µM | Potency [7] 1 µM | Potency [8] 35.6 µM | Potency [16] 39.9 µM | Potency [13] 39.9 µM

Nc1ccccc1C(=O)Oc1ccc2ccccc2c1
inactive: Potency [2] | Potency [3] | Potency [11] | Potency [5] | Potency [12] | Potency [6] | Potency [10]
active: Potency [4] 27.3 µM | Potency [8] 35.6 µM | Potency [16] 20 µM

O=C(Nc1ccc2[nH]ccc2c1)c1cc2cc(F)ccc2n1Cc1cccc(F)c1
inactive: Potency [11] | Potency [5] | Potency [12] | Potency [6] | Potency [9]
active: Potency [1] 30.6 µM | Potency [4] 24.3 µM | Potency [7] 15.9 µM | Potency [8] 6.33 µM | Potency [16] 3.56 µM | Potency [10] 2.52 µM

CCOC(=O)C1(c2ccccc2)CCN(CCC(C#N)(c2ccccc2)c2ccccc2)CC1
inactive: Potency [2] | Potency [3] | Potency [11] | Potency [5] | Potency [12] | Potency [6] | Potency [13]
active: Potency [4] 3.35 µM | Potency [15] 1.41 µM | Potency [17] 1.12 µM | Potency [7] 4.9 µM | Potency [8] 9.77 µM | Potency [9] 0.601 µM
